From PubChem
HT1080NT lethal = kills 2HG-producing HT-1080-NT fibrosarcoma cells; HT-1080-NT fibrosarcoma viability, CellTiter-Glo ATP luminescence, 48 h; Potency, µM (series often up to 46.1 µM), without a hit: at the top dose activity, negative = less viability, actives largely listed as cytotoxic; actives 1.6% (n = 360,000); AID 686970;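 also: NT is the 2HG producing partner of a matched IDH1 knockdown line; 0% = DMSO-treated cells and -100% = media-only wells without cells; nearly all actives have a fitted effect of over 55% in size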
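Viability by CellTiter-Glo luminescence after 48 h compound exposure at 37C of HT-1080-NT cells (750/well, RPMI, 5% FBS). % activity scaled between DMSO wells and medium-only wells, then curve-fitted and categorized by curve class.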
HT1080 IDH1KD tx = kills HT-1080 cells with IDH1 knockdown; HT-1080 IDH1 knockdown viability, ATP luminescence, 48 h; AID 686971; actives 2% (n = 360,000); Potency, µM (highest dose often 46.1 µM), for inactives: at the top dose activity, negative = toxicity, actives largely listed as cytotoxic;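 also: 0% = DMSO wells and -100% = cell-free medium wells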
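CellTiter-Glo luminescence after 48 h compound exposure at 37 degrees C of IDH1-knockdown HT-1080 cells in 5% FBS RPMI. %Activity scaled between DMSO wells and cell-free media wells, with curves fitted and assigned curve classes.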
S2 tox = reduces viability in counter-screen for ATXN expression inhibitors; actives 0.49% (n = 400,000); Potency, µM (doses to about 56.7 µM), actives largely listed as cytotoxic; S2 cells (HEK-293 line with an ATXN2-luciferase reporter) viability, CellTiter-Fluor protease fluorescence, 24 h; AID 651635; also: nearly all actives have a fitted effect of over 40% in size
TGFb inhibitor = TGF-b pathway inhibition. HepG2 CAGA-GFP TGF-b/SMAD3 reporter, GFP fluorescence, 18 h; TGF-beta stimulated, 500 pg/mL final. Potency, µM (titrated, usually from 46.1 µM), for the others: at the top dose activity, negative = inhibition, most hits filed as inhibitors. actives 1.2% (n = 410,000). AID 588855; also: % is scaled to controls: 0 for no effect and ±100 for the full control effect; nearly all actives have a fitted effect of over 65% in size
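Inhibition was scored as loss of TGF-beta-induced (500 pg/mL final, 18 hours, 37 degrees C) GFP in HEPG2 cells carrying a CAGA-GFP reporter, in DMEM with 1% FBS. Well GFP was summed per cell; Activity was normalised to unstimulated and stimulated DMSO wells, then concentration-response fitting.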
ATXN2 expr inh = inhibitors of ATXN2 expression. HEK-293 ATXN2-luciferase reporter, luminescence, 24 h. Potency, µM (top dose mostly 57 µM), for the others: at the top dose activity change, negative = inhibition, usual class: inhibitors. actives 0.72% (n = 360,000). AID 1745845; also: % is scaled to controls: 0 for no effect and ±100 for the full control effect; nearly all actives have a fitted effect of over 55% in size
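ATXN2-luciferase reporter cells (luciferase flanked by upstream and downstream ATXN2 gene portions) were treated 24 h at 37 °C with compounds at up to 57 uM. SteadyGlo luminescence gave expression; GF-AFC fluorescence gave viability.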
HepG2 tox = kills HepG2 cells in TGF-b inhibitor counter-screen; Potency, µM (doses to about 46.1 µM), inactives show top-dose activity change, negative = cytotoxicity, hits mostly cytotoxic; HepG2 CAGA-GFP viability, ATP luminescence, 18 h; AID 588856; actives 0.76% (n = 410,000)
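HepG2 CAGA-GFP cells (1000/well, DMEM with 1% FBS) received compound, then TGF-beta at 500 pg/mL final, and were incubated 18 hours at 37 degrees C. Viability was read by CellTiter-Glo luminescence. Media-only wells were set as complete cell-killing and DMSO as no toxicity.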
Starred values were filed as active, the others as inactive; ! = a repeat was not active; [ ] = another dose, or the depositor's remark. In the library only some 3.8% were active in any assay of this set; here they are far more common. Calls follow the shape of the dose curve; as a rule, active = well fitted curve in the direction sought with a large enough effect; inconclusive = small, poorly fitted or top-dose-only effect, or another doubt; inactive = no such curve, though single readings can be large; an effect the other way counts as inactive or inconclusive. Potency is read from the fitted curve at half-maximal effect.

`Cc1ccc(-c2nnc3c(C(F)(F)F)nc4ccccc4n23)cc1` gave HT1080NT lethal 3.8%, HT1080 IDH1KD tx 12.1%, S2 tox inconclusive, TGFb inhibitor inconclusive, ATXN2 expr inh -5.8% and HepG2 tox -41.9%.
Screening Cc1ccc2cccc(NC(=S)NC(=O)c3c(Br)cnn3C)c2n1 returned HT1080NT lethal -20.7%, HT1080 IDH1KD tx -17.7%, S2 tox inactive, TGFb inhibitor -3.9%, ATXN2 expr inh -18.8% and HepG2 tox -36.5%.
Screening Cn1c(SCc2ccc(C(C)(C)C)cc2)nnc1C1COc2ccccc2O1 (stereo not drawn) returned HT1080NT lethal -9.0%, HT1080 IDH1KD tx inconclusive, S2 tox inactive, TGFb inhibitor 22.4µM*, ATXN2 expr inh inconclusive and HepG2 tox -2.4%.
Screening Cn1cc(CNCc2ccc(OC(F)(F)F)cc2)c(-c2ccc3c(c2)OCCO3)n1 returned HT1080NT lethal 20.6µM*, HT1080 IDH1KD tx -5.9%, S2 tox inconclusive, TGFb inhibitor inconclusive and HepG2 tox -52.0%.
For Cc1cccc(C(=O)/C=C2/c3ccccc3CC(C)(C)N2C)c1 the results were HT1080NT lethal -5.3%, HT1080 IDH1KD tx 11.2µM*, S2 tox inactive, TGFb inhibitor -11.6%, ATXN2 expr inh -37.2% and HepG2 tox -46.5%.
Screening Cc1cccc(Cn2nc(C(C)(C)C)cc2C(=O)Nc2ccc(F)cc2)c1 returned HT1080NT lethal inconclusive, HT1080 IDH1KD tx inconclusive, S2 tox inconclusive, TGFb inhibitor inconclusive, ATXN2 expr inh inconclusive and HepG2 tox 12.6µM*.
Screening Cc1ccccc1-c1nnc(SCC(=O)Nc2cccnc2Cl)o1 returned HT1080NT lethal 18.4µM*, HT1080 IDH1KD tx 23.1µM*, S2 tox inactive, TGFb inhibitor 7.7%, ATXN2 expr inh inconclusive and HepG2 tox -47.2%.
`CCn1c(=O)c(C(=O)CN2CCCc3ccccc32)c(N)n(Cc2ccccc2)c1=O` gave HT1080NT lethal -13.4%, HT1080 IDH1KD tx -21.3%, S2 tox inactive, TGFb inhibitor 11.2µM*!, ATXN2 expr inh -2.2% and HepG2 tox -17.6%.
`CN(C)c1ccc(N=Cc2ccnc3ccccc23)cc1` gave TGFb inhibitor 0.3% and HepG2 tox -33.6%.
For O=C(O)c1cc(/C=C/c2ccc(N3CCOCC3)cc2)nc2ccccc12 the results were HT1080NT lethal 23.1µM*, HT1080 IDH1KD tx inconclusive, TGFb inhibitor 0.1%, ATXN2 expr inh inconclusive and HepG2 tox -64.2%.
Oc1cc(NCc2ccc(Cl)cc2)cc2cccnc12 was read as S2 tox inactive, TGFb inhibitor -27.3%, ATXN2 expr inh -2.4% and HepG2 tox -44.7%.
COc1ccc(-c2cc([C@H]3[C@@H]4C=CCC[C@@]4(C)C(=O)N3Cc3ccccc3)ccc2F)cc1 was read as HT1080NT lethal -22.4%, HT1080 IDH1KD tx inconclusive, S2 tox inactive, TGFb inhibitor inconclusive, ATXN2 expr inh -21.9% and HepG2 tox 0.9%.
`COc1cc(Cl)c(NC2=CC(=O)C(=O)c3ccccc32)c(OC)c1` gave HT1080NT lethal 9.2µM*, HT1080 IDH1KD tx 8.2µM*, S2 tox 25.1µM*, TGFb inhibitor 5.01µM*, ATXN2 expr inh inconclusive and HepG2 tox 3.55µM*.
`Cc1c(Nc2ccc3nonc3c2[N+](=O)[O-])c(=O)n(-c2ccccc2)n1C` gave HT1080NT lethal -17.6%, HT1080 IDH1KD tx -12.0%, S2 tox inactive, TGFb inhibitor 7.5%, ATXN2 expr inh -20.4% and HepG2 tox -4.5%.
O=C(Nn1c(-c2ccc(Br)cc2)nc2ccccc2c1=O)c1ccncc1 was read as HT1080NT lethal 16.3%, HT1080 IDH1KD tx 13.9%, S2 tox inactive, TGFb inhibitor -5.5%, ATXN2 expr inh -22.5% and HepG2 tox -1.5%.
COc1ccc(F)cc1S(=O)(=O)NCC(c1ccco1)S(=O)(=O)c1cccs1 (stereo not drawn) was read as TGFb inhibitor -28.7% and HepG2 tox 2.0%.
O=C(c1cccc(F)c1)N1CCC(N2CCCCCC2)CC1 was read as HT1080NT lethal 1.0%, HT1080 IDH1KD tx -0.7%, S2 tox inactive, TGFb inhibitor -3.5%, ATXN2 expr inh -4.3% and HepG2 tox -9.1%.
`CCN(CC)C(=O)c1cccc(-c2csc(C(O)c3ccc(F)c(OC)c3)n2)c1` (stereo not drawn) gave HT1080NT lethal 1.03µM*, HT1080 IDH1KD tx inconclusive, S2 tox inconclusive, TGFb inhibitor inconclusive, ATXN2 expr inh inconclusive and HepG2 tox -5.0%.
For CC(C)(C(=O)O)c1ccc([C@H](O)CCCN2CCC(C(O)(c3ccccc3)c3ccccc3)CC2)cc1 the results were HT1080NT lethal inconclusive, HT1080 IDH1KD tx 7.7%, S2 tox inactive, TGFb inhibitor 14.7%, ATXN2 expr inh -1.8% and HepG2 tox -1.6%.
`S=C(c1ccc2c(c1)OCO2)N1CCN(c2cccc(Cl)c2)CC1` gave HT1080NT lethal inconclusive, HT1080 IDH1KD tx 3.26µM*, S2 tox inactive, TGFb inhibitor 0.8%, ATXN2 expr inh -5.9% and HepG2 tox 11.4%.
Screening CC(C)CCOC(=O)C1C(c2ccccc2)C(C(=O)O)C1c1ccccc1 (stereo not drawn) returned HT1080NT lethal 7.31µM*, HT1080 IDH1KD tx 3.66µM*, S2 tox inactive, TGFb inhibitor -4.0%, ATXN2 expr inh 0.6% and HepG2 tox -1.4%.
`Cc1nc2nc(-c3ccccc3)cn2nc1C` gave HT1080NT lethal -17.1%, HT1080 IDH1KD tx -12.1%, TGFb inhibitor 1.2%, ATXN2 expr inh 15.8µM* and HepG2 tox -46.3%.
For O=C(CN1C(=O)c2ccccc2S1(=O)=O)Nc1cc(S(=O)(=O)N2CCOCC2)ccc1N1CCOCC1 the results were TGFb inhibitor 18.2% and HepG2 tox 5.8%.
For O=C(NCC1CC1)c1ccc(Oc2cc(Cl)cc(Cl)c2)o1 the results were HT1080NT lethal -9.4%, HT1080 IDH1KD tx -9.4%, S2 tox inactive, TGFb inhibitor -15.6% and HepG2 tox 2.6%.
`Cc1ccc(C(=O)Nc2sc3c(c2C(=O)O)CCCCC3)o1` gave HT1080NT lethal 20.6µM*, HT1080 IDH1KD tx 18.4µM*, S2 tox inactive, TGFb inhibitor -7.3%, ATXN2 expr inh -25.5% and HepG2 tox -62.4%.
NC(Cc1ccccc1)c1csc(Nc2ccc(C(=O)c3ccccc3)cc2)n1 (stereo not drawn) was read as HT1080NT lethal inconclusive, HT1080 IDH1KD tx inconclusive, S2 tox inconclusive, TGFb inhibitor inconclusive, ATXN2 expr inh inconclusive and HepG2 tox -100.6%.
